Data from PubChem BioAssay AID1347417 (National Center for Advancing Translational Sciences (NCATS), 2020).
Among all 120,000 compounds or so, about 5,300 (4.4%) were called active. Entries that show only a call come without a potency. About 22% were inconclusive and are not listed. Calls follow the shape of the dose curve; as a rule, active = well fitted inhibition curve with a large enough effect; inconclusive = small, poorly fitted or top-dose-only effect; inactive = no such curve, though single readings can be large or run the other way. This excerpt belongs to a sample that is enriched for actives.

assay: qHTS Primary assay for Inhibitors of Plasmodium falciparum Dd2 growth in vitro; also: nearly all actives have a fitted effect of over 65% in size; details: P. falciparum Dd2 growth, SYBR Green, 72 h; series mostly up to 28.9 µM
How it was run: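 Readout: SYBR Green fluorescence, 485 nm excitation, 535 nm emission, after ~16 h lysis at 37C. Before that, Dd2-infected red cells (2.5% hematocrit) grew 72 h with compound, 29 uM top final concentration.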
Potency is read from the fitted curve at half-maximal effect.

| SMILES | Potency |
| --- | --- |
| CCN1CC2(CCN(C(=O)c3cc4c(cc3OC)CCC4)CC2)OC1=O | inactive |
| CCOc1ccc(CCNc2nc(-c3ccccc3)no2)cc1 | inactive |
| COCCNC(=O)c1nc(-c2cc(Cl)cc(Cl)c2)c2ccccn12 | inactive |
| CN1c2cc(C(=O)N3CCC(C(N)=O)CC3)ccc2C(=O)N2CCCCC21 (configuration not stated) | inactive |
| OC1CC([C@@H](Cc2ccccn2)NC2CCC3(CCNCC3)CC2)C1 (some centres not stated) | inactive |
| COC1CCN(C(=O)c2c(-c3cnn(C)c3NCc3cccnc3)noc2C)CC1 | inactive |
| O=C(c1cccc(OC2CN(Cc3nccs3)C2)c1)N1CCOCC1 | 2.51 µM (active) |
| Cc1nn2c(c1-c1ccccc1N1CCCC1)N(C(=O)c1ccc(Oc3ccccc3)cc1)CCC2 | inactive |
| CCOc1ccc(CNC(=O)c2cccc(Nc3nc4ccccc4n4nnnc34)c2)cc1OC | 11.2 µM (active) |
| COc1cccc(CC(=O)N2CCC(c3nc(CCOc4ccc(F)cc4)no3)C2)c1 (configuration not stated) | inactive |
| O=C(c1ccc2cc[nH]c2c1)N1CCCN(c2cc(-c3ccc(Cl)cc3)[nH]n2)CC1 | inactive |
| O=C(Cc1cccc(F)c1)N1CCCC(Cc2nncn2-c2ccccc2)C1 (configuration not stated) | inactive |
| Cc1nc(N2CCC(NC(=O)c3cnccn3)CC2)cc(C(F)(F)F)n1 | inactive |
| COc1ccc(-c2[nH]nc3ncc(-c4ccccc4)nc23)c(C)c1 | inactive |
| Cc1ccc(-c2nc(C(=O)N3CCN(c4ccccn4)CC3)no2)cc1 | inactive |
| Cn1cc(CNC(=O)C[C@@H]2C[C@H]3O[C@H](CNC4Cc5ccccc5C4)[C@@H](O)[C@H]3O2)cn1 | inactive |
| COc1ccc(C(=O)N2CCCCCCNC(=O)CC2)cn1 | inactive |
| COc1ccccc1C(=O)N1CCC(c2n[nH]c(=O)n2-c2ccc(C)cc2)CC1 | inactive |
| Cn1cc(-c2cc(-c3cccnc3)c3cncn3c2)cn1 | inactive |
| COCCN1C(=O)c2cccn2CC1CNS(=O)(=O)c1c(C)noc1C (configuration not stated) | inactive |
| CCOC(=O)N1CCc2c(sc(NCc3cccc(F)c3)c2C(=O)Nc2ccccc2OCC)C1 | 4.47 µM (active) |

| SMILES | Potency |
| --- | --- |
| CCOc1ccccc1NC(=O)Cn1nnc(C(=O)Nc2ccc(C)c(C)c2)c1N | inactive |
| Cc1noc2c(-c3cccc(CO)c3)cc(-c3ccccc3)nc12 | inactive |
| CC1CCCN(Cc2c(O)ccc3c(=O)c(Oc4ccc(C(C)(C)C)cc4)c(C(F)(F)F)oc23)C1 (configuration not stated) | 0.316 µM (active) |
| CCc1ccc(CNCc2c(C(=O)O)n(Cc3ccc(F)cc3Cl)c3cc(OC)ccc23)cc1 | inactive |
| CCOC(=O)c1ccc(NC(=O)Cn2nc3c(cc2=O)CN(C(C)=O)CC3)cc1 | inactive |
| O=C(c1ccccc1F)N1CCCC2(C1)C(=NC1CCCCC1)NC(=O)N2c1cc(F)cc(F)c1 (configuration not stated) | inactive |
| O=S(=O)(c1cccs1)N1CCC(OC2CCN(Cc3ccccc3)CC2)CC1 | 3.55 µM (active) |
| Cc1cccc(C(=O)N2CCC(OC3CCN(Cc4ccccc4)CC3)CC2)c1 | 3.98 µM (active) |
| O=C(NCCN1CCCCC1)C1Cn2cccc2C(=O)N1Cc1ccccc1 (configuration not stated) | inactive |
| O=C(CCc1ccccc1)NCCn1cccc1-c1nc(-c2ccc3c(c2)OCO3)no1 | 7.08 µM (active) |
| Cn1nnnc1SCCCNCc1cccc(OCc2ccc(Cl)cc2)c1 | 12.6 µM (active) |
| COc1ccc(-c2noc(-c3cccn3CC(=O)Nc3ccccc3)n2)cc1F | 1.58 µM (active) |
| CCN1c2cc(C(=O)NCc3cccc(F)c3)ccc2C(=O)N2CCCCCC21 (configuration not stated) | 3.55 µM (active) |
| CC1=C[C@@H](CNC2CCN(C)CC2)[C@H](C(C)C)C[C@H]1Cc1nc2ccccc2[nH]1 | 7.08 µM (active) |
| COc1cccc(C2Cn3nnc(-c4nc(-c5ccccc5F)no4)c3CO2)c1 (configuration not stated) | inactive |
| O=C(CCc1cc(Cl)no1)N1CCCC(c2nc(C3CCOCC3)no2)C1 (configuration not stated) | inactive |
| Cc1nn(C)cc1CN(C)C(=O)C1CN(S(=O)(=O)c2cccnc2)CC12CCCCC2 (configuration not stated) | inactive |
| FC(F)(F)c1cccc(-c2cc(C3=CCOCC3)c3cncn3c2)c1 | 14.1 µM (active) |
| CCOc1cc(C(=O)N2CCC[C@H]2c2nc(-c3ccc(F)cc3)no2)cc(OCC)c1OCC | inactive |
| COc1ccc(NC(=O)N2CCC(O)(c3csc(CN4CCc5ccccc5C4)n3)CC2)cc1 | inactive |
| N#Cc1cccc(C(=O)NC2CCN(c3cc(-c4ccc(Cl)cc4)[nH]n3)C2)c1 (configuration not stated) | inactive |

| SMILES | Potency |
| --- | --- |
| COc1ccc(-c2nc(C(C)C)nc3c2CCN(C(=O)Cc2ccccn2)CC3)cc1 | inactive |
| Cc1ccccc1C(=O)NCc1cccnc1Oc1cccc(C(F)(F)F)c1 | inactive |
| N#CCCN1CCN(C(=O)c2cn3ccnc(-c4ccccc4)c3n2)CC1 | inactive |
| Cc1ccccc1NC(=O)c1cc2c([nH]c1=O)CC(C)(C)CC2=O | inactive |
| CCOc1ccc(-c2n[nH]c3c2C(c2ccccc2OC)N(c2ccc(Br)cc2)C3=O)cc1 (configuration not stated) | 10 µM (active) |
| Cc1ccc(CNC(=O)C2(c3ccc(NS(C)(=O)=O)cc3)CCCCC2)cc1 | inactive |
| Cc1noc(-c2ccco2)c1C(=O)NC(C)c1ccccc1 (configuration not stated) | inactive |
| COC(=O)c1ccccc1NC(=O)c1cc(-c2ccccc2O)no1 | 4.47 µM (active) |
| CN1c2cc(C(=O)NCc3ccccc3Br)ccc2C(=O)N2CCCCC21 (configuration not stated) | 7.08 µM (active) |
| CCOC(=O)c1scc(-c2ccc(C)cc2)c1S(=O)(=O)Nc1cc(C)ccc1C | inactive |
| Cc1cccc(-c2noc(CCC(=O)N[C@H]3CC[C@H]3NC3CCCC3)n2)c1 | inactive |
| COc1ccc(Nc2nc(-c3cccc(OC)c3OC)no2)cc1 | inactive |
| O=C(Cn1cccc1-c1nc(-c2ccc(F)cc2)no1)Nc1cc(F)cc(F)c1 | inactive |
| O=C(Cc1ccc(F)cc1)N1CCCC(c2nn(-c3ccc(Cl)cc3)c(=O)[nH]2)C1 (configuration not stated) | inactive |
| COC(=O)c1ccccc1NC(=O)C(Cc1ccccc1)N1Cc2ccccc2C1=O (configuration not stated) | inactive |
| COC(=O)c1ccc(NC(=O)c2cccc3c2C(=O)N(C2CCCCC2)C3)cc1 | inactive |
| CCOc1cc(=O)n2c(c1C(=O)Nc1cc(Cl)ccc1F)CCCC2 | inactive |
| COc1ccccc1-c1ccc(C(=O)O)cc1 | inactive |
| Clc1ccccc1C1(c2ccnc(NCCn3cccn3)n2)CCNCC1 | inactive |
| Cc1c(Cl)cccc1NC(=O)C1CCCN(c2ncnc3onc(C)c23)C1 (configuration not stated) | inactive |
